# Assay results taken from PubChem BioAssay (Tox21).
# Results filed as inconclusive are left out. A call without a number means that no potency is given here. Active and inactive are the calls of the source. Unless noted, the call rests on the fitted dose curve; in most records, active means well fitted curve in the direction sought with a large enough effect in the repeat runs; inconclusive means weak or mixed curves; inactive means no such curve, though single readings can be large; an effect the other way counts as inactive or inconclusive.
# Legend:
# [1] = qHTS assay for small molecules that induce genotoxicity in human embryonic kidney cells expressing luciferase-tagged ATAD5 (AID 651632); further: nearly all actives have a fitted effect of over 15% in size
# How it was run: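 ATAD5-luc HEK293T, 2,000 cells/well; cpd or DMSO pin-transferred; 16 hr, 37C/5% CO2; Amplite 30 min RT; luminescence.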
# [2] = qHTS assay for small molecule disruptors of the mitochondrial membrane potential - cell viability (AID 720634; calls by dose curve;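 further: human HepG2 liver cancer cells; series mostly up to about 83 µM; nearly all actives have a fitted effect of over 20% in size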)
# How it was run: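 Cells: HepG2, 2,000/well, attached overnight. Compound 1 hr, 37 C/5% CO2. +m-MPI dye, +CellTiter-Glo 30 min RT. Readout: luminescence (ATP).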
# [3] = qHTS assay to test for compound auto fluorescence at 590 nm (red) in HepG2 cells (AID 720674)
# How it was run: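 Red autofluorescence (Ex/Em 540/590 nm, Rose Bengal sodium equivalents) was measured in HepG2 cells, 2,000 per well in MEM plus 10% FBS, plated overnight at 37 C. Readings were taken 1 hr after adding 23 nL compound or DMSO, at 37 C and 5% CO2.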
# [4] = qHTS assay to test for compound auto fluorescence at 535 nm (green) in HepG2 cells (AID 720675)
# [5] = qHTS assay to test for compound auto fluorescence at 460 nm (blue) in HEK293 cells (AID 720678)
# How it was run: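 After cell attachment (4-5 hr, 37C), compounds were pinned onto HEK293 monolayers in 10% dialyzed FBS medium. The blue channel (405/460 nm) was read following overnight culture. Equivalency was calculated against triamterene.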
# [6] = qHTS assay to test for compound auto fluorescence at 590 nm (red) in HEK293 cells (AID 720679)
# How it was run: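 Plates of HEK293 cells (10% dialyzed FBS) are treated with 23 nL compound or DMSO vehicle after a 4-5 hr attachment period, incubated overnight at 37C, and read for red fluorescence at 540/590nm.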
# [7] = qHTS assay to test for compound auto fluorescence at 535 nm (green) in HEK293 cells (AID 720680)
# [8] = qHTS assay to test for compound auto fluorescence at 460 nm (blue) in HEK293 cell free culture (AID 720681)
# How it was run: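 Blue fluorescence (Ex 405/Em 460 nm, triamterene-equivalent) was read immediately after pin transfer of compound or DMSO into medium (DMEM, 10% FBS) without cells.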
# [9] = qHTS assay to test for compound auto fluorescence at 535 nm (green) in HEK293 cell free culture (AID 720682)
# How it was run: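 Each library compound, or DMSO control, is added by pintool to medium alone, comprising DMEM and 10% FBS. Emission at 535 nm following 485 nm excitation is quantified against fluorescein.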
# [10] = qHTS assay to test for compound auto fluorescence at 590 nm (red) in HEK293 cell free culture (AID 720683)
# How it was run: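 Red-channel autofluorescence of compounds in culture medium (DMEM, 10% FBS), no cells, measured at 540/590 nm. Rose Bengal sodium is the reference fluorophore for equivalence.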
# [11] = qHTS assay to test for compound auto fluorescence at 590 nm (red) in HepG2 cell free culture (AID 720684)
# How it was run: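 Plate contents were MEM with 10% FBS plus test compound or DMSO, no cells. Fluorescence was recorded with 540 nm excitation and 590 nm emission.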
# [12] = qHTS assay to test for compound auto fluorescence at 460 nm (blue) in HepG2 cell free culture (AID 720685)
# How it was run: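 Compound (23 nL) or DMSO pinned into cell-free MEM with 10% FBS; blue fluorescence read at 405/460 nm excitation/emission, expressed as auto-fluorescence equivalency to triamterene.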
# [13] = qHTS assay to test for compound auto fluorescence at 535 nm (green) in HepG2 cell free culture (AID 720686)
# [14] = qHTS assay to test for compound auto fluorescence at 460 nm (blue) in HepG2 cells (AID 720687)
# How it was run: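 Blue-channel autofluorescence (Ex/Em 405/460 nm, triamterene-equivalent) was measured after 1 hr compound exposure at 37 C, 5% CO2. Cells were HepG2, plated overnight at 37 C in MEM plus 10% FBS.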
# [15] = target: Glucocorticoid receptor (Homo sapiens) (UniProt P04150); assay: qHTS assay to identify small molecule agonists of the glucocorticoid receptor (GR) signaling pathway (AID 720691; active means well fitted activation curve with a large enough effect in the signal ratio in the repeat runs, not every such curve was filed as active; the % refers to the signal ratio)
# How it was run: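 Fluorescence intensity from LiveBLAzer B/G FRET substrate (2 h, room temperature) reports beta-lactamase expression driven by the glucocorticoid response element in GR-bla HeLa cells after 18 h compound exposure at 37 C.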
# [16] = target: Glucocorticoid receptor (Homo sapiens) (UniProt P04150); assay: qHTS assay to identify small molecule antagonists of the glucocorticoid receptor (GR) signaling pathway (AID 720692; active means well fitted inhibition curve with a large enough effect in the signal ratio in the repeat runs, not every such curve was filed as active; the % refers to the signal ratio; further: potency means the concentration at half of the fitted maximal effect)
# How it was run: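 HeLa GR-bla cells; cmpd + dex 5 nM final, 18 h 37 C; LiveBLAzer B/G FRET substrate 2 h RT; fluorescence intensity read. Antagonist mode, qHTS.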
# [17] = qHTS assay for small molecules that induce genotoxicity in human embryonic kidney cells expressing luciferase-tagged ATAD5 - cell viability (AID 651634; calls by dose curve; further: nearly all actives have a fitted effect of over 25% in size)
# How it was run: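 Fluorescence from CellTiter-Fluor, reporting protease activity within live cells, served as the viability read-out. HEK293T cells carrying luciferase-tagged ATAD5 had been treated with compound for 15.5 hr at 37C.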
# [18] = qHTS assay for small molecule disruptors of the mitochondrial membrane potential (AID 720635); further: potency means the concentration at half of the fitted maximal effect
# How it was run: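 Mitochondrial membrane potential tracked with Mito-MPS dye, red aggregates (ex 540/em 590 nm) against green monomers (ex 490/em 535 nm). Compound treatment 1 hr at 37C, dye 30 min in HepG2.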
# Glucocorticoid receptor (Homo sapiens), sequence (P04150 whole entry, looked up): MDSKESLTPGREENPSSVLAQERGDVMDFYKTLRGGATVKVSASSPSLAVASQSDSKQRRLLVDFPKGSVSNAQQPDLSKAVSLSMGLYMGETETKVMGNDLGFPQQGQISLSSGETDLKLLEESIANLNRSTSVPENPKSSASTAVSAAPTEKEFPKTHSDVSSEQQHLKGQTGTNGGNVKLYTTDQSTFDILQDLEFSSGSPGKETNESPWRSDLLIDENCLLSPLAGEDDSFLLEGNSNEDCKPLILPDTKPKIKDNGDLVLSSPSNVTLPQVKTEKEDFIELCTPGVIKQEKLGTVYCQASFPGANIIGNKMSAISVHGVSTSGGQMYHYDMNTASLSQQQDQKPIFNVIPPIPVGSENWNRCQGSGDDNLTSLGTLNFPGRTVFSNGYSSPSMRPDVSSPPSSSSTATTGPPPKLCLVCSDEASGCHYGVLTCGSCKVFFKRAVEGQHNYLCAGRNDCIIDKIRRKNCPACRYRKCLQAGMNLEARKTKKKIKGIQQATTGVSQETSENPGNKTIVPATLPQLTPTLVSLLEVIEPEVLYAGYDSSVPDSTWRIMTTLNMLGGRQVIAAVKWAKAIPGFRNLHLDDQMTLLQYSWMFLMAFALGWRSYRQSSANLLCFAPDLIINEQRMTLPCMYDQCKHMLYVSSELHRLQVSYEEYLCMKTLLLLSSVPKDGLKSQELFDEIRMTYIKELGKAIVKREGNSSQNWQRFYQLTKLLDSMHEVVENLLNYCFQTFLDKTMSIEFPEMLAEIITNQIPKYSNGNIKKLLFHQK
Compound,Potency [1],Potency [2],outcome [3],outcome [4],Potency [5],outcome [6],outcome [7],Potency [8],outcome [9],outcome [10],outcome [11],Potency [12],outcome [13],Potency [14],Potency [15],Potency [16],Potency [17],Potency [18]
CCC(C)(C)C1CCC(OC)CC1 (centres undefined),inactive,inactive,inactive,inactive,inactive,inactive,inactive,inactive,inactive,inactive,inactive,inactive,inactive,inactive,–,–,–,–
O=C(O)Cc1cc(I)c(Oc2cc(I)c(O)c(I)c2)c(I)c1,inactive,inactive,inactive,inactive,inactive,inactive,inactive,inactive,inactive,inactive,inactive,inactive,inactive,inactive,inactive,10.7 µM (active),–,–
CN(C)C(=O)Nc1ccccc1,inactive,inactive,inactive,inactive,inactive,inactive,inactive,inactive,inactive,inactive,inactive,inactive,inactive,inactive,–,–,inactive,–
CCCCCN(CCCCC)C(=O)C(CCC(=O)O)NC(=O)c1ccc(Cl)c(Cl)c1 (centres undefined),inactive,inactive,inactive,inactive,inactive,inactive,inactive,inactive,inactive,inactive,inactive,inactive,inactive,inactive,inactive,inactive,inactive,inactive
COC(=O)C1=C(C)NC(C)=C(C(=O)OCC(C)=O)C1c1ccccc1[N+](=O)[O-] (centres undefined),inactive,inactive,–,inactive,inactive,inactive,inactive,inactive,inactive,inactive,inactive,inactive,inactive,inactive,inactive,21.3 µM (active),–,9.44 µM (active)
C#CC(O)C(CC)CCCC (centres undefined),inactive,inactive,–,inactive,inactive,inactive,inactive,inactive,inactive,inactive,inactive,inactive,inactive,inactive,inactive,–,inactive,–
